In the library only some 3.5% were active in any assay of this set; here they are far more common.
GPR151 activ = activators of human GPR151, primary screen, cell-based, PathHunter beta-arrestin, luminescence; PathHunter beta-arrestin GPR151 cells; 650,000 tested, 1% active; AID 1508602, 2020; activation, % at 11.2 µM; G-protein coupled receptor 151 (Homo sapiens), Q8TDV0; in the data active = activation above about 4.9%
MITF primary = MITF inhibitors, primary screen, biochemical, AlphaScreen, human; Microphthalmia-associated transcription factor (Homo sapiens), O75030; AlphaScreen MITF homodimerization, bead proximity signal; inhibition, % at 2.6 µM; 650,000 tested, 0.91% active; in the data active = inhibition above about 50%
TEAD-YAP inh = TEAD-YAP interaction inhibition, primary screen, TEAD-YAP interaction inhibitor project, luminescence, HEK-TIYL cells; TEAD-Gal4/YAP UAS-luciferase luminescence; inhibition, % at 9.12 µM; 640,000 tested, 1.4% active; AID 1259422, 2018; in the data active = inhibition above about 32%
FBW7 activator = FBW7 E3 ligase activators, primary screen, biochemical, AlphaScreen, human; 650,000 tested, 0.13% active; normalized activity (activation), % at 26.1 µM; AlphaScreen FBW7–phospho-cyclin E peptide binding, activator screen; AID 1259310, 2017; in the data active = normalized activity above about 1.9%;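 also: purified mutant Fbw7 with reduced substrate affinity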
Target sequence (Q969H0 whole entry, looked up): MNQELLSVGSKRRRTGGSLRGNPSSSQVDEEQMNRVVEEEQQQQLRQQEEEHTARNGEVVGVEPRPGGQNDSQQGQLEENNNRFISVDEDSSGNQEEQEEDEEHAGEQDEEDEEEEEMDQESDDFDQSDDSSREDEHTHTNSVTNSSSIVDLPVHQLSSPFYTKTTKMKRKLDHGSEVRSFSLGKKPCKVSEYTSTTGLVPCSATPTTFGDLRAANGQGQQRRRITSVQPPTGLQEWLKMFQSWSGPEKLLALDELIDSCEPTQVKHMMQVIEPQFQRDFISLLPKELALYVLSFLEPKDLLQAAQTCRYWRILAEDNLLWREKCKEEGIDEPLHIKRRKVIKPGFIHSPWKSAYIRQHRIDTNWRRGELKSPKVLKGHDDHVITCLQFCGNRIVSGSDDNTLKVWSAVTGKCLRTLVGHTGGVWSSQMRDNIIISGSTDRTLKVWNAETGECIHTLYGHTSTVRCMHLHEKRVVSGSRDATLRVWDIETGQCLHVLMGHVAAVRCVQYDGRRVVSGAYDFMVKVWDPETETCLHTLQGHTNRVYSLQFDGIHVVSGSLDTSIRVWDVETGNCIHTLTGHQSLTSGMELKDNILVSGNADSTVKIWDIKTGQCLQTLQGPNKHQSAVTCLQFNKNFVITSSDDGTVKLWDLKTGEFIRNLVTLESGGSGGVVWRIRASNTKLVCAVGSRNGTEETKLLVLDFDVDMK
Large screens that a line does not name were inactive.

CCC/C(C)=C/Cc1c(O)c2c(c(C)c1OC)COC2=O	TEAD-YAP inh 66
Cc1ccc(S(=O)(=O)Nc2ccccc2C(=O)Nc2nc3c(C)cccc3s2)cc1	TEAD-YAP inh 46
COc1ccc(N2C(=O)NC(=O)/C(=C\c3ccc(OC)c(OC)c3)C2=O)cc1	none
CC(C)OC(=O)CCC/C=C\C[C@@H]1[C@@H](/C=C/[C@H](O)COc2cccc(C(F)(F)F)c2)[C@H](O)C[C@@H]1O	none (no result: TEAD-YAP inh, FBW7 activator)
CCOc1ccc(CN2CCN(Cc3ccccc3OC)CC2)cc1	none
COc1ccc(C(=O)/C=C/Nc2cccc(C)c2)cc1	none
N#Cc1cccc(Cn2c(-c3nonc3N)nc3ccccc32)c1	TEAD-YAP inh 48.1
COc1ccc(N=Cc2sc3ccccc3c2O)cc1	TEAD-YAP inh 85.3
COC(=O)c1c(NC(=O)c2ccco2)sc(C(=O)Nc2ccc(C)cc2)c1C	TEAD-YAP inh 34.0
OCCN1CCN(C(c2ccccn2)c2ccc3cccnc3c2O)CC1 (stereo not drawn)	MITF primary 93.3
COc1ccc(F)cc1S(=O)(=O)N1CCN(CC(=O)c2ccco2)CC1	none
C/C(Cn1nc([N+](=O)[O-])cc1C)=N/NC(=O)c1cc(O)c(O)c(O)c1	MITF primary 55.7
CC(C)N(C(=O)CN1C(=O)NC(c2ccccc2)(c2ccccc2)C1=O)c1ccccc1	none
COc1cccc(CN2CCc3nnc(C(C)NC(=O)c4ccoc4C)n3CC2)c1O (stereo not drawn)	none
COc1ccc(-c2cc(C(F)(F)F)n3nc(C(=O)NC(C)(C)C)cc3n2)cc1OC	FBW7 activator 1.9
CCOC(=O)c1sc(NC(=O)COc2ccc(C)cc2C(C)(C)C)c(C(=O)OCC)c1C	none
O=C(O)c1cc(NS(=O)(=O)c2ccc(Cl)c(C(=O)O)c2)ccc1O	MITF primary 81
CCCOC(=O)C1=C(C)NC2=C(C(=O)CC(c3ccc(OC)c(OC)c3)C2)C1c1cccc(Br)c1 (stereo not drawn)	TEAD-YAP inh 38
COCC(C)n1c(C)cc(C(=O)COC(=O)c2cccn2C)c1C (stereo not drawn)	TEAD-YAP inh 67
Cc1cc(I)cc2c1NC(c1ccccc1)C1CC=CC21 (stereo not drawn)	none
COc1ccc(NC(=S)Nc2cccc([N+](=O)[O-])c2)cc1	none
CC(=O)NC(=O)c1cc2cc([N+](=O)[O-])ccc2oc1=Nc1cccc(F)c1	none
CC(C)Cc1cc(C(=O)Nc2cccc(Cl)c2)no1	none
Cc1cccc(-n2nc3c(c2NC(=O)c2ccc(S(=O)(=O)N4CCOCC4)cc2)CSC3)c1	none
O=C(Nn1c(SCc2cccc([N+](=O)[O-])c2)nc2ccccc2c1=O)c1ccccc1	none
O=C(NNC(=O)C1c2ccccc2Oc2ccccc21)Nc1ccc2c(c1)OCO2	TEAD-YAP inh 61.1
COc1cccc(CN2CCC(C(=O)N3CCc4ccccc4C3)CC2)c1O	MITF primary 51
COc1ccc(/C(C)=N/Nc2nncc3ccccc23)cc1	TEAD-YAP inh 33
O=C(Nc1nc2c(s1)CCCC2)c1ccccc1Cl	TEAD-YAP inh 45
COc1ccc2oc(=Nc3ccccc3)c(-c3nc4ccccc4[nH]3)cc2c1	none
NC(=O)c1ccccc1Nc1cc(NC(=O)Cc2ccc([N+](=O)[O-])cc2)ncc1C(F)(F)F	TEAD-YAP inh 96.2
CC(=O)O[C@H]1C(=O)[C@@]2(C)[C@H]([C@H](OC(=O)[14c]3[14cH][14cH][14cH][14cH][14cH]3)[C@]3(O)C[C@H](OC(=O)[C@H](O)[C@@H](NC(=O)c4ccccc4)c4ccccc4)C(C)=C1C3(C)C)[C@]1(OC(C)=O)CO[C@@H]1C[C@@H]2O	none (no result: TEAD-YAP inh)
COC(=O)c1cc(C(=O)N2CCN(c3cccc(Cl)c3)CC2)cc([N+](=O)[O-])c1	TEAD-YAP inh 63
Cc1ccccc1OCC(=O)Nc1ccccn1	TEAD-YAP inh 42.3
CC1(C)OC(=O)C(=C/C=C/c2ccco2)C(=O)O1	MITF primary 71.5
O=C1CCN(Cc2cc3ccccc3[nH]c2=O)CCN1Cc1cccc(Cl)c1	none
Cc1ccc(C2C(C#N)=C(N)N(N(C)C)C3=C2C(=O)CCC3)cc1 (stereo not drawn)	none
CC(=O)c1ccccc1OCc1ccccc1C	FBW7 activator 2.6
Nn1c(SCC(=O)N2CCCC2)nnc1-c1ccc(Cl)cc1Cl	none
Cc1ccc2cc(CN(C(=O)C3CC3)C3CCCCC3)c3nnnn3c2c1C	none
Fc1ccccc1-c1cnc2ccc(NCc3ccco3)nn12	TEAD-YAP inh 39
Oc1c(C(Nc2ccccn2)c2ccccn2)ccc2cccnc12 (stereo not drawn)	none
O=C(CNc1ccc(I)cc1)N/N=C/c1ccc(O)cc1O	TEAD-YAP inh 55.9
COc1ccc(Br)cc1/C=C1\N=C(c2cc(Br)ccc2OC)OC1=O	none
COc1ccc(O)c(CNn2c(-c3ccc(OC)c(OC)c3)nc3ccccc3c2=O)c1	none
COc1cc(Nc2ccnc(-c3ccc(C(N)=O)cc3)n2)cc(OC)c1OC	TEAD-YAP inh 50.9
O=C(NCCN1CCNCC1)c1c(O)c2c([nH]c1=O)CCCC2	none
Oc1ccc(CCNc2nc(Nc3ccccc3)nc3c2ncn3-c2ccsc2)cc1	TEAD-YAP inh 38
